# This is part of a sample that, as a whole, favours compounds with a hit. Of some 79,000 tested, about 15% had one in any assay. Unmarked numbers belong to inactive results. Calls of active or inactive are those of the source. No stated cut-off is given here; in the data, active means growth inhibition above about 70%; inactive means the rest.
# How the values were obtained:
# [1] = NCI Yeast Anticancer Drug Screen. Data for the rad52 strain (AID 147);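 further: 0% = growth of vehicle-treated control cultures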; conditions: S. cerevisiae rad52 mutant growth inhibition, active compounds read high
# Method in brief: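 Compounds are applied to a genetically defined yeast strain lacking normal DNA damage repair, and inhibition of growth is expressed relative to cultures given vehicle only.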
# [2] = NCI Yeast Anticancer Drug Screen. Data for the wt1 strain (AID 149);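 further: 0% = growth of vehicle-treated wt1 cultures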; conditions: S. cerevisiae wt1 strain (SPY 50644) growth inhibition, active compounds read high
# Method in brief: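 wt1 strain grown with compound or vehicle; inhibition taken from the growth difference.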
# [3] = NCI Yeast Anticancer Drug Screen. Data for the rad50EPP+ strain (AID 151);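 further: 0% = growth of vehicle-treated control cultures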; conditions: S. cerevisiae rad50 mutant strain, active compounds read high
# Method in brief: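 Compounds were applied to the rad50EPP+ yeast strain, which bears a defined DNA repair alteration, and growth inhibition was determined relative to vehicle-treated cultures.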
# [4] = NCI Yeast Anticancer Drug Screen. Data for the mgt1 strain (AID 153); conditions: S. cerevisiae mgt1 mutant growth inhibition, active compounds read high
# Method in brief: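 Strain: mgt1 yeast, one of a set carrying defined DNA damage repair or cell cycle control alterations. Compound-treated growth compared with vehicle.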
# [5] = NCI Yeast Anticancer Drug Screen. Data for the rad50 strain (AID 155);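 further: 0% = growth of vehicle-only cultures of the same strain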; conditions: S. cerevisiae rad50 strain growth inhibition, active compounds read high
# Method in brief: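 DNA repair mutant yeast, compound exposure, growth read-out; inhibition is taken relative to vehicle.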
# [6] = NCI Yeast Anticancer Drug Screen. Data for the mec2-1 strain (AID 157); conditions: S. cerevisiae mec2-1 strain, active compounds read high
# Method in brief: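 Strain: mec2-1 (DNA repair/cell cycle alteration). Compound exposure, then growth measured; inhibition expressed relative to vehicle.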
# [7] = NCI Yeast Anticancer Drug Screen. Data for the rad14 strain (AID 159);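 further: 0% = growth of vehicle-treated control cultures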; conditions: S. cerevisiae rad14 strain growth inhibition, active compounds read high
# Method in brief: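 DNA repair-defective yeast, compound-exposed; % growth inhibition derived by comparison with vehicle-treated controls.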
# [8] = NCI Yeast Anticancer Drug Screen. Data for the sgs1 mgt1 strain (AID 161);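 further: 0% = growth of cultures given vehicle only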; conditions: S. cerevisiae sgs1 mgt1 strain, active compounds read high
# Method in brief: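 Read-out: growth inhibition vs vehicle controls. Cells: mutant yeast strain deficient in DNA damage repair.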
# [9] = NCI Yeast Anticancer Drug Screen. Data for the CLN2oe strain (AID 163);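 further: 0% = growth of vehicle-only control cultures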; conditions: S. cerevisiae CLN2oe strain, active compounds read high
# Method in brief: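 Growth of a genetically modified yeast strain is measured after compound exposure and compared with cultures given vehicle alone.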
# [10] = NCI Yeast Anticancer Drug Screen. Data for the cln2 rad14 strain (AID 165);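 further: 0% = growth equal to vehicle treated cultures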; conditions: S. cerevisiae cln2 rad14 strain, active compounds read high
# Method in brief: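 Compounds are applied to the cln2 rad14 yeast strain, and growth is then compared with that of vehicle-treated cultures to give inhibition.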
# [11] = NCI Yeast Anticancer Drug Screen. Data for the bub3 strain (AID 167); conditions: S. cerevisiae bub3 mutant strain, active compounds read high
# Method in brief: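 In this screen, a yeast mutant lacking normal mitotic checkpoint function is challenged with compound. Relative growth versus vehicle gives the inhibition value.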
# [12] = NCI Yeast Anticancer Drug Screen. Data for the wt2 strain (AID 169);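 further: 0% = growth of vehicle-treated yeast cultures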; conditions: S. cerevisiae wt2 strain growth inhibition, active compounds read high
# Method in brief: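 This strain belongs to a panel of yeast strains with defined genetic alterations in DNA damage repair or cell cycle control. Compounds are applied, and growth inhibition is measured against vehicle-treated cultures.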
# [13] = NCI Yeast Anticancer Drug Screen. Data for the mlh1 strain (AID 171);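 further: 0% = growth of vehicle-treated control cultures of the same strain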; conditions: S. cerevisiae mlh1 strain growth inhibition, active compounds read high
# Method in brief: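 Growth of the mutant yeast strain after compound exposure, expressed as inhibition relative to vehicle-only controls.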
# [14] = NCI Yeast Anticancer Drug Screen. Data for the sgs1 strain (AID 173);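 further: 0% = growth of vehicle-only control cultures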; conditions: S. cerevisiae sgs1 mutant, active compounds read high
# Method in brief: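 Growth of a yeast strain bearing a defined genetic alteration is measured after compound treatment. Inhibition is expressed relative to vehicle-only controls.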
# [15] = NCI Yeast Anticancer Drug Screen. Data for the mlh1 rad18 strain (AID 175); conditions: S. cerevisiae mlh1 rad18 strain growth inhibition, active compounds read high
# Method in brief: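 Read-out is yeast growth inhibition, calculated against vehicle-only controls. The compound was applied to a strain engineered with DNA damage repair alterations.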
# [16] = NCI Yeast Anticancer Drug Screen. Data for the rad18 strain (AID 177); conditions: S. cerevisiae rad18 mutant growth inhibition, active compounds read high
# Method in brief: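 Growth of the mutant yeast strain after compound exposure, normalised to vehicle-only cultures.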
# [17] = at 5.0 µM (retest, dose inferred, filed as 0.5)
# [18] = at 50.0 µM (retest, dose inferred, filed as 5.0)
compound,measurement,setting,value
c1ccc(N=c2nc(N3CCOCC3)ss2)cc1,growth inhibition,[1]; at 1.2 µM,-3%
same,growth inhibition,[1]; at 3.7 µM,3%
same,growth inhibition,[1]; at 11.0 µM,27%
same,growth inhibition,[1]; at 33.0 µM,98% (active)
same,growth inhibition,[1]; at 100.0 µM,99% (active)
same,growth inhibition,[2]; at 1.2 µM,-3%
same,growth inhibition,[2]; at 3.7 µM,4%
same,growth inhibition,[2]; at 11.0 µM,15%
same,growth inhibition,[2]; at 33.0 µM,98% (active)
same,growth inhibition,[2]; at 100.0 µM,98% (active)
same,growth inhibition,[3]; at 1.2 µM,-5%
same,growth inhibition,[3]; at 3.7 µM,2%
same,growth inhibition,[3]; at 11.0 µM,19%
same,growth inhibition,[3]; at 33.0 µM,56%
same,growth inhibition,[3]; at 100.0 µM,99% (active)
same,growth inhibition,[4]; at 1.2 µM,-3%
same,growth inhibition,[4]; at 3.7 µM,11%
same,growth inhibition,[4]; at 11.0 µM,71% (active)
same,growth inhibition,[4]; at 33.0 µM,99% (active)
same,growth inhibition,[4]; at 100.0 µM,99% (active)
same,growth inhibition,[5]; at 1.2 µM,-6%
same,growth inhibition,[5]; at 3.7 µM,6%
same,growth inhibition,[5]; [17],19%
same,growth inhibition,[5]; at 11.0 µM,51%
same,growth inhibition,[5]; at 33.0 µM,99% (active)
same,growth inhibition,[5]; [18],99% (active)
same,growth inhibition,[5]; at 50.0 µM,98.6% (active)
same,growth inhibition,[5]; at 100.0 µM,99% (active)
same,growth inhibition,[6]; at 1.2 µM,-4%
same,growth inhibition,[6]; at 3.7 µM,7%
same,growth inhibition,[6]; [17],14%
same,growth inhibition,[6]; at 11.0 µM,37%
same,growth inhibition,[6]; at 33.0 µM,99% (active)
same,growth inhibition,[6]; [18],100% (active)
same,growth inhibition,[6]; at 50.0 µM,99.7% (active)
same,growth inhibition,[6]; at 100.0 µM,99% (active)
same,growth inhibition,[7]; at 1.2 µM,-3%
same,growth inhibition,[7]; at 3.7 µM,13%
same,growth inhibition,[7]; at 11.0 µM,61%
same,growth inhibition,[7]; at 33.0 µM,99% (active)
same,growth inhibition,[7]; at 100.0 µM,99% (active)
same,growth inhibition,[8]; [17],58%
same,growth inhibition,[8]; [18],100% (active)
same,growth inhibition,[8]; at 50.0 µM,98.7% (active)
same,growth inhibition,[9]; at 1.2 µM,-11%
same,growth inhibition,[9]; at 3.7 µM,-13%
same,growth inhibition,[9]; at 11.0 µM,3%
same,growth inhibition,[9]; at 33.0 µM,87% (active)
same,growth inhibition,[9]; at 100.0 µM,98% (active)
same,growth inhibition,[10]; [17],-5%
same,growth inhibition,[10]; [18],99% (active)
same,growth inhibition,[10]; at 50.0 µM,93.4% (active)
same,growth inhibition,[11]; at 1.2 µM,-5%
same,growth inhibition,[11]; at 3.7 µM,5%
same,growth inhibition,[11]; [17],8%
same,growth inhibition,[11]; at 11.0 µM,56%
same,growth inhibition,[11]; at 33.0 µM,99% (active)
same,growth inhibition,[11]; [18],99% (active)
same,growth inhibition,[11]; at 50.0 µM,99.3% (active)
same,growth inhibition,[11]; at 100.0 µM,99% (active)
same,growth inhibition,[12]; at 1.2 µM,-1%
same,growth inhibition,[12]; at 3.7 µM,18%
same,growth inhibition,[12]; at 11.0 µM,53%
same,growth inhibition,[12]; at 33.0 µM,98% (active)
same,growth inhibition,[12]; at 100.0 µM,99% (active)
same,growth inhibition,[13]; at 1.2 µM,-1%
same,growth inhibition,[13]; at 3.7 µM,14%
same,growth inhibition,[13]; at 11.0 µM,73% (active)
same,growth inhibition,[13]; at 33.0 µM,99% (active)
same,growth inhibition,[13]; at 100.0 µM,99% (active)
same,growth inhibition,[14]; at 1.2 µM,7%
same,growth inhibition,[14]; at 3.7 µM,37%
same,growth inhibition,[14]; at 11.0 µM,87% (active)
same,growth inhibition,[14]; at 33.0 µM,99% (active)
same,growth inhibition,[14]; at 100.0 µM,99% (active)
same,growth inhibition,[15]; [17],26%
same,growth inhibition,[15]; [18],98% (active)
same,growth inhibition,[15]; at 50.0 µM,98.4% (active)
same,growth inhibition,[16]; at 1.2 µM,0%
same,growth inhibition,[16]; at 3.7 µM,18%
same,growth inhibition,[16]; at 11.0 µM,64%
same,growth inhibition,[16]; at 33.0 µM,99% (active)
same,growth inhibition,[16]; at 100.0 µM,94% (active)
O=S(=O)(O)c1ccc(Cl)cc1.[Cd],growth inhibition,[1]; at 1.2 µM,3%
same,growth inhibition,[1]; at 3.7 µM,9%
same,growth inhibition,[1]; at 11.0 µM,35%
same,growth inhibition,[1]; at 33.0 µM,50%
same,growth inhibition,[1]; at 100.0 µM,66%
same,growth inhibition,[2]; at 1.2 µM,2%
same,growth inhibition,[2]; at 3.7 µM,11%
same,growth inhibition,[2]; at 11.0 µM,25%
same,growth inhibition,[2]; at 33.0 µM,55%
same,growth inhibition,[2]; at 100.0 µM,73% (active)
same,growth inhibition,[3]; at 1.2 µM,9%
same,growth inhibition,[3]; at 3.7 µM,14%
same,growth inhibition,[3]; at 11.0 µM,23%
same,growth inhibition,[3]; at 33.0 µM,56%
same,growth inhibition,[3]; at 100.0 µM,75% (active)
same,growth inhibition,[4]; at 1.2 µM,0%
same,growth inhibition,[4]; at 3.7 µM,15%
same,growth inhibition,[4]; at 11.0 µM,27%
same,growth inhibition,[4]; at 33.0 µM,55%
same,growth inhibition,[4]; at 100.0 µM,77% (active)
same,growth inhibition,[5]; at 1.2 µM,-2%
same,growth inhibition,[5]; at 3.7 µM,15%
same,growth inhibition,[5]; [17],25%
same,growth inhibition,[5]; at 11.0 µM,47%
same,growth inhibition,[5]; at 33.0 µM,73% (active)
same,growth inhibition,[5]; [18],46%
same,growth inhibition,[5]; at 50.0 µM,57.1%
same,growth inhibition,[5]; at 100.0 µM,84% (active)
same,growth inhibition,[6]; at 1.2 µM,-2%
same,growth inhibition,[6]; at 3.7 µM,5%
same,growth inhibition,[6]; [17],6%
same,growth inhibition,[6]; at 11.0 µM,14%
same,growth inhibition,[6]; at 33.0 µM,25%
same,growth inhibition,[6]; [18],46%
same,growth inhibition,[6]; at 50.0 µM,39.4%
same,growth inhibition,[6]; at 100.0 µM,37%
same,growth inhibition,[7]; at 1.2 µM,-2%
same,growth inhibition,[7]; at 3.7 µM,18%
same,growth inhibition,[7]; at 11.0 µM,48%
same,growth inhibition,[7]; at 33.0 µM,71% (active)
same,growth inhibition,[7]; at 100.0 µM,86% (active)
same,growth inhibition,[8]; [17],23%
same,growth inhibition,[8]; [18],53%
same,growth inhibition,[8]; at 50.0 µM,50.5%
same,growth inhibition,[9]; at 1.2 µM,-18%
same,growth inhibition,[9]; at 3.7 µM,-17%
same,growth inhibition,[9]; at 11.0 µM,-6%
same,growth inhibition,[9]; at 33.0 µM,8%
same,growth inhibition,[9]; at 100.0 µM,20%
same,growth inhibition,[10]; [17],8%
same,growth inhibition,[10]; [18],11%
same,growth inhibition,[10]; at 50.0 µM,21.4%
same,growth inhibition,[11]; at 1.2 µM,-8%
same,growth inhibition,[11]; at 3.7 µM,8%
same,growth inhibition,[11]; [17],-6%
same,growth inhibition,[11]; at 11.0 µM,6%
same,growth inhibition,[11]; at 33.0 µM,19%
same,growth inhibition,[11]; [18],27%
same,growth inhibition,[11]; at 50.0 µM,2.7%
same,growth inhibition,[11]; at 100.0 µM,30%
same,growth inhibition,[12]; at 1.2 µM,2%
same,growth inhibition,[12]; at 3.7 µM,11%
same,growth inhibition,[12]; at 11.0 µM,20%
same,growth inhibition,[12]; at 33.0 µM,32%
same,growth inhibition,[12]; at 100.0 µM,44%
same,growth inhibition,[13]; at 1.2 µM,-1%
same,growth inhibition,[13]; at 3.7 µM,7%
same,growth inhibition,[13]; at 11.0 µM,17%
same,growth inhibition,[13]; at 33.0 µM,50%
same,growth inhibition,[13]; at 100.0 µM,82% (active)
same,growth inhibition,[14]; at 1.2 µM,2%
same,growth inhibition,[14]; at 3.7 µM,10%
same,growth inhibition,[14]; at 11.0 µM,17%
same,growth inhibition,[14]; at 33.0 µM,29%
same,growth inhibition,[14]; at 100.0 µM,44%
same,growth inhibition,[15]; [17],24%
same,growth inhibition,[15]; [18],47%
same,growth inhibition,[15]; at 50.0 µM,59%
same,growth inhibition,[16]; at 1.2 µM,0%
same,growth inhibition,[16]; at 3.7 µM,8%
same,growth inhibition,[16]; at 11.0 µM,23%
same,growth inhibition,[16]; at 33.0 µM,44%
same,growth inhibition,[16]; at 100.0 µM,51%
